# Experimental data taken from the supplement of paper PMC7858590.
# System: human monocyte-derived macrophages (polarized)
# Assay: cell shape (eccentricity) Z-score vs DMSO control; higher = more elongated, M2-like morphology
# Settings: 5 µM; 24 h; macrophage state: M1-polarized (IFNg + TNFa), cytokines present during treatment
# Protocol: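 Primary-screen hits were rescreened on polarized hMDMs with the differentiating cytokines (IL-4 + IL-13 or IFNg + TNFa) kept in the medium during treatment with compound at 5 uM for 24 h. The eccentricity Z-score vs DMSO wells is averaged over experiments.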
row,Structure (SMILES),cell shape (Z-score)
1,CC1(C)CCC(CN2CCN(c3ccc(C(=O)NS(=O)(=O)c4ccc(NCC5CCOCC5)c([N+](=O)[O-])c4)c(Oc4cnc5[nH]ccc5c4)c3)CC2)=C(c2ccc(Cl)cc2)C1,4.11
2,O=c1cc(-c2ccccc2F)[nH]c2cc3c(cc12)OCO3,0.5
3,CCC1(C)CC(=O)NC1=O (stereo not given),-7.19
4,CCCCCCOc1ccccc1C(N)=O,3.38
5,C#Cc1cccc(Nc2ncnc3cc(OCCOC)c(OCCOC)cc23)c1,11.8
6,O=C(c1ccc(/C=C/c2n[nH]c3ccccc23)cc1)N1CCNCC1,28.4
7,Cc1ccc(S(=O)(=O)OCC(=O)Nc2ccc(C(=O)O)c(O)c2)cc1,-2.63
8,C=C1C(=O)O[C@H]2C3=C(C)C[C@H](OC(C)=O)C[C@]3(C)CC[C@@H]12,-1.91
9,COc1cc2ncn(-c3cc(OCc4ccccc4C(F)(F)F)c(C(N)=O)s3)c2cc1OC,13.5
10,CCc1cnn2c(NCc3ccc[n+]([O-])c3)cc(N3CCCC[C@H]3CCO)nc12,8
11,Oc1cccc(O)c1,-3.74
12,COc1cc(OC)c(/C=C/S(=O)(=O)Cc2ccc(OC)c(NCC(=O)O)c2)c(OC)c1,-2.86
13,Cc1ccc(C(=O)Nc2ccc(S(=O)(=O)O)c3cc(S(=O)(=O)O)cc(S(=O)(=O)O)c23)cc1NC(=O)c1cccc(NC(=O)Nc2cccc(C(=O)Nc3cc(C(=O)Nc4ccc(S(=O)(=O)O)c5cc(S(=O)(=O)O)cc(S(=O)(=O)O)c45)ccc3C)c2)c1,6.07
14,CC1=CC(=O)CC2C1(C)CCC(C)C2(C)CC/C(C)=C\C(=O)O (stereo not given),-1.21
15,NC(=O)C1CCCc2c1[nH]c1ccc(Cl)cc21 (stereo not given),-2.04
16,Cc1[nH]c2ccccc2c1CCNCc1ccc(/C=C/C(=O)NO)cc1,6.17
17,Cn1cncc1[C@@](N)(c1ccc(Cl)cc1)c1ccc2c(c1)c(-c1cccc(Cl)c1)cc(=O)n2C,-0.763
18,C=C(c1ccc(C(=O)O)cc1)c1cc2c(cc1C)C(C)(C)CCC2(C)C,8.49
19,CC(C)(C)c1cc(C(=O)/C=C/c2ccc(C(=O)O)cc2)cc(C(C)(C)C)c1,-7.58
20,CC(NCCC(c1ccccc1)c1ccccc1)c1ccccc1 (stereo not given),-8.8
21,CC[C@H](Nc1ncnc2[nH]cnc12)c1nc2cccc(F)c2c(=O)n1-c1ccccc1,-16.8
22,COc1ccc(-c2oc3ccccc3c(=O)c2O)cc1OC,-0.838
23,C=C1CC[C@@H]2[C@](C)(CO[C@@H]3O[C@H](CO)[C@@H](O)[C@H](O)[C@H]3O)CCC[C@@]2(C)[C@@H]1CCC1=CCOC1=O,-4.62
24,Cc1ccc2c(=O)c3ccccc3n(CCCN)c2c1C,-0.216
25,C(=N\NC1=NCCN1)/c1c2ccccc2c(/C=N/NC2=NCCN2)c2ccccc12,33.2
26,c1ccc2c(Oc3nc(Nc4ccc(N5CCOCC5)cc4)c4ncn(C5CCCCC5)c4n3)cccc2c1,9.34
27,COCc1c(C(C)C)nc(C(C)C)c(/C=C/[C@@H](O)C[C@@H](O)CC(=O)O)c1-c1ccc(F)cc1,9.45

# Same assay, conditions: 5 µM; 24 h; macrophage state: M2-polarized (IL-4 + IL-13), cytokines present during treatment
row,Structure (SMILES),cell shape (Z-score)
1,COC(=O)Nc1nc2cc(Sc3ccccc3)ccc2[nH]1 [Fenbendazole],-14.3
2,COC(=O)Nc1nc2ccc(SC(C)C)cc2[nH]1,0.135
3,O=C1NC(=O)/C(=C/c2ccc3nccc(-c4ccncc4)c3c2)S1,-2.56
4,CC(=O)OCCNC(=O)c1cccnc1,2.01
5,C[C@@]12C[C@]3(O)O[C@H](O1)C1(COC(=O)c4ccccc4)[C@H]3C[C@@]12O[C@@H]1O[C@H](COC(=O)c2ccccc2)[C@@H](O)[C@H](O)[C@H]1O,-2.92
6,C=C1C(=O)O[C@H]2[C@H]1CC/C(C)=C/CC[C@@]1(C)O[C@@H]21 [Parthenolide],-1.29
7,C=C1C(=O)O[C@@H]2C3=C(C)CC[C@]34O[C@@H](C[C@@H]4C)[C@H]12,13
8,CCCc1c(OCC(O)COc2ccc3c(=O)cc(C(=O)O)oc3c2CCC)ccc(C(C)=O)c1O (stereo not given),-2.27
9,Cc1cc(CC(C)CC(C)(C)C)n(O)c(=O)c1 (stereo not given),0.506
10,C=C(C(=O)O)[C@@H]1CC[C@@]2(C)CC[C@H](O)[C@@]2(C(C)=O)C1,-6.45
11,C[C@H]1CN([C@@H](C)CO)S(=O)(=O)c2ccc(C#Cc3ccncc3)cc2O[C@@H]1CN(C)C(=O)Nc1ccc2c(c1)OCO2,5.87
12,OCc1ccc(-c2ccc(-c3ccc(CO)s3)o2)s1,-20.9
13,Oc1ccc(/C=C/c2cc(O)cc(O)c2)cc1,-0.6
